GC-A act = GC-A stimulated cGMP production enhancers – HEK293 GC-A cells, cGMP TR-FRET, EC30 ANP, primary screen. 0% at EC30 ANP, 100% saturating ANP. activation, % at 10 µM. 0.14% of 370,000 active. AID 1671463, 2021; in the data active = activation above about 40%
NPR2 activator = human GC-B receptor activators, primary screen, HEK293 GC-B cells, cGMP TR-FRET, EC30 CNP; 0.11% of 370,000 active; activation, % at 10 µM; 0% at EC30 CNP, 100% saturating CNP; Atrial natriuretic peptide receptor 2 (Homo sapiens), P20594; AID 1920062, 2024;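 active = activation at 10 µM reaching about 35% in either raw or pattern-adjusted values, limit read from the data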
ADAM17 inh = ADAM17 inhibitors, primary screen, biochemical, QFRET | Disintegrin and metalloproteinase domain-containing protein 17 (Homo sapiens), P78536 | 0.83% of 370,000 active | recombinant ADAM17, EDANS/DABCYL FRET peptide cleavage | inhibition, % at 6.95 µM;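 active = inhibition above the mean of compounds lying between control limits plus 3 SD, set per campaign, cut at about 8.5% in these data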
FAS-TE inh = FAS thioesterase domain inhibitors, primary screen, biochemical, fluorescence intensity, uHTS. recombinant FAS-TE, OMFH fluorogenic substrate, fluorescence endpoint. 0.67% of 360,000 active. inhibition, % at 15 µM. AID 602261, 2012. Fatty acid synthase (Homo sapiens), P49327;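 active = compounds whose normalised, plate-corrected inhibition of enzyme fluorescence in the single-dose primary screen is 50% or more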
ADAM10 inh = human ADAM10 inhibitors, primary screen, biochemical, QFRET, HTS. Disintegrin and metalloproteinase domain-containing protein 10 (Homo sapiens), O14672. recombinant ADAM10, EDANS/DABCYL FRET peptide cleavage, 3 h. inhibition, % at 7 µM. 0.62% of 370,000 active. AID 720582, 2013;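 active = inhibition above a per-campaign cutoff equal to the mean of compounds falling between control-based bounds plus 3 SD, cut at about 20% in these data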
ADAM10 confirm = human ADAM10 inhibitors, confirmation, biochemical, QFRET, triplicate; shares compounds with ADAM10 inh; ADAM10 QFRET peptide cleavage, EDANS fluorescence; inhibition, % at 6.95 µM; 1% of 2,100 active; AID 743208, 2013;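 active = inhibition above about 20% chosen separately for each screening run, limit read from the data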
ADAM17 ctr = ADAM17 inhibitors, counter-screen for ADAM10 exosite inhibitor project, biochemical, QFRET, high throughput | shares compounds with ADAM10 inh | ADAM17 QFRET peptide cleavage, EDANS fluorescence | inhibition, % at 6.95 µM | 0.5% of 2,100 active;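 active = mean triplicate inhibition above the solvent-only control wells' mean plus 3 SD, cut at about 12% in these data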
ADAM10 ctr = ADAM10 inhibitors, counter-screen for ADAM17 exosite inhibitor project, biochemical, FRET, human ADAM10 | shares compounds with ADAM17 inh | recombinant ADAM10, EDANS/DABCYL FRET peptide cleavage, 3 h | inhibition, % at 6.95 µM | 47% of 2,900 active | AID 743256, 2014;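 active = mean inhibition over the triplicate runs exceeds the activity threshold set in the earlier primary screen, cut at about 20% in these data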
ADAM17 confirm = ADAM17 inhibitors, hit retest, confirmation, biochemical, QFRET peptide cleavage. shares compounds with ADAM17 inh. recombinant ADAM17, EDANS/DABCYL QFRET peptide cleavage. inhibition, % at 6.95 µM. 65% of 2,900 active. AID 743257, 2014;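 active = mean inhibition across replicates above the hit cutoff set in the primary screen, cut at about 8.5% in these data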
Of the large screens only hits and unclear results are named; the others gave an inactive call (follow-up assays come after a bar, where shown); ! = not active in a repeat. This is a sample that favours compounds with a hit; in the whole collection about 2% have one here.

O=C(COC(=O)c1ccco1)NCc1ccc2c(c1)OCO2	none
COc1ccc(Cl)cc1NC(=S)NCCc1c[nH]c2ccccc12	ADAM17 inh 10, ADAM10 inh 22 | ADAM10 confirm inactive | ADAM17 ctr inactive | ADAM10 ctr 36 | ADAM17 confirm 21
COc1ccc(OC)c(NC(=S)NCCC(c2ccccc2)c2ccccc2)c1	ADAM17 inh 8.7, ADAM10 inh 21.4 | ADAM10 confirm inactive | ADAM17 ctr inactive | ADAM10 ctr 23.4 | ADAM17 confirm 21.6
Cc1ccc(C)n1NC(=O)c1cccs1	none
COC(=O)[C@]12C[C@H](CC(=O)NCCc3ccccc3OC)C(=O)N(Cc3cccc4ccccc34)C1=C[C@H](C(C)C)O[C@@H]2C1CC1	ADAM17 inh 11, ADAM10 inh 22 (no result: FAS-TE inh) | ADAM10 confirm inactive | ADAM17 ctr inactive | ADAM10 ctr 27 | ADAM17 confirm 17
CC(C)(C)NC(=O)C(c1c[nH]c2ccccc12)N(C(=O)Cn1nnc(-c2ccc(F)cc2)n1)c1cccc(O)c1 (centres undefined)	ADAM17 inh 14.1, ADAM10 inh 28.4 | ADAM10 confirm inactive | ADAM17 ctr inactive | ADAM10 ctr 32.4 | ADAM17 confirm 18.6
COc1ccc(NS(=O)(=O)c2ccc(NC(=S)NC(=O)C(C)C)cc2)cc1	ADAM17 inh 12.0, ADAM10 inh 30.2 | ADAM10 confirm inactive | ADAM17 ctr inactive | ADAM10 ctr inactive | ADAM17 confirm 9.1
O=S(=O)(/N=C(/Nc1ccc(Cl)c(S(=O)(=O)Nc2ccccc2Cl)c1)c1ccc(F)cc1)c1ccccc1	ADAM17 inh 12.4!, ADAM10 inh 22.4! | ADAM10 confirm inactive | ADAM17 ctr inactive | ADAM10 ctr 36.4 | ADAM17 confirm 18.4
CCCCNc1c(-c2ccc(OC)c(Sc3ccc(OC)cc3)c2)nc2cnccn12	none
COC(=O)[C@]12C[C@H](CC(=O)NCc3cccc(C(F)(F)F)c3)C(=O)N(Cc3ccco3)C1=C[C@H](C(C)(C)C)O[C@@H]2C	ADAM17 inh 10.0, ADAM10 inh 22 (no result: FAS-TE inh) | ADAM10 confirm inactive | ADAM17 ctr inactive | ADAM10 ctr 42 | ADAM17 confirm 21
Cc1cccc[n+]1CC(=O)/C=C1\N(C)c2ccccc2C1(C)C	none
NC(=O)c1ncn([C@@H]2O[C@H](C(=O)N3CCCN(Cc4ccccc4F)CC3)[C@@H](O)[C@H]2O)n1	none (no result: FAS-TE inh)
COC(=O)[C@]12C[C@H](CC(=O)NCc3cccc(C(F)(F)F)c3)C(=O)N(CCc3ccc(OC)c(OC)c3)C1=C[C@H](C1CCCC1)O[C@@H]2C	ADAM17 inh 9.0, ADAM10 inh 28 (no result: FAS-TE inh) | ADAM10 confirm inactive | ADAM17 ctr inactive | ADAM10 ctr 27 | ADAM17 confirm 12
COC(=O)C1(F)C(=O)NC(=O)NC1OC (centres undefined)	none (no result: FAS-TE inh)

Screening results as filed in PubChem BioAssay.
